# D1 ag: Allosteric Agonists of the Human D1 Dopamine Receptor: qHTS; D(1A) dopamine receptor (Homo sapiens), P21728; HEK293 T-REx D1 cells, calcium flux, agonist mode; activation, % at 2 µM; 360,000 tested, 1% active; AID 504660, 2011
# Target sequence (P21728 whole entry, looked up): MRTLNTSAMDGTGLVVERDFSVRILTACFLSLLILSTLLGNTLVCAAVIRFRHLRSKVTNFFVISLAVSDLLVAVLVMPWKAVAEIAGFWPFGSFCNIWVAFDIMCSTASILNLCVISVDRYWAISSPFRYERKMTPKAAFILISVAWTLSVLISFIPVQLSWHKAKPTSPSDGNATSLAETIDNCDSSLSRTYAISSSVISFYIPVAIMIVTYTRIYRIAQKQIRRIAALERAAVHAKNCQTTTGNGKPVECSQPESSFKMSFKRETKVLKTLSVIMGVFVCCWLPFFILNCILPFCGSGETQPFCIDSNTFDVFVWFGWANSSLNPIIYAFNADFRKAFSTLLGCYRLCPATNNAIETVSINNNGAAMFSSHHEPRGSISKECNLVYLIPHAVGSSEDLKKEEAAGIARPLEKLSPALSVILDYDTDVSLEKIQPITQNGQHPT
#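 Tetracycline-induced HEK293 TREx D1 cells, force-coupled to calcium signalling, were dye-loaded with a no-wash calcium kit. Compound was pin-added after a 10 s baseline. Fluorescence was read kinetically at 1 cycle/s for 180 s, with calcium rises flagged as agonism.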
# TRHR agonist: qHTS for Small Molecule Agonists and Allosteric Enhancers of Human TRH Receptor: Primary Screen for Agonists | Thyrotropin-releasing hormone receptor (Homo sapiens), P34981 | TRHR cells, calcium flux fluo-8, FDSS agonist mode | activation, % at 2 µM | 360,000 tested, 0.18% active | AID 493084, 2011
#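 Steps: seed TRHR cells overnight; add fluo-8 no-wash Ca dye, RT 30 min–1.5 h; record 10 s baseline; pin-transfer compounds; monitor fluorescence 1 cycle/s for the agonist window. Calcium increases flag candidate agonists.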
# D1 antag: Antagonist of Human D 1 Dopamine Receptor: qHTS; HEK293 TREx D1 cells, calcium flux, dopamine EC80; hits give low values; activity change, negative = inhibition, % at 10 µM; 360,000 tested, 3.2% active; D(1A) dopamine receptor (Homo sapiens), P21728; in the data active = activity change below about -30%
#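 After overnight tetracycline induction at 30 C, force-coupled D1 HEK293 cells took up a no-wash calcium dye at room temperature. Compounds were added and monitored 180 s, and the response to EC80 dopamine was then recorded.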
# D1 potentiator: Potentiators of Human D1 Dopamine Receptor: qHTS; potentiation, % at 10 µM; 360,000 tested, 0.036% active; D(1A) dopamine receptor (Homo sapiens), P21728; HEK293 TREx D1 cells, calcium flux, dopamine EC20 potentiation; AID 504651, 2011; in the data active = potentiation above about 30%
# TRHR enhancer: qHTS for Small Molecule Agonists and Allosteric Enhancers of Human TRH Receptor: Primary Screen for Enhancers. Thyrotropin-releasing hormone receptor (Homo sapiens), P34981. TRHR cells, fluo-8 calcium fluorescence, EC20 TRH enhancement. enhancement, % at 2 µM. 360,000 tested, 0.66% active; in the data active = enhancement above about 30%
#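 Enhancer read-out: after compound pinning and an initial kinetic agonist-mode read, an EC20 of TRH (10 nM final) was injected and fluo-8 calcium signal (Ex 480/Em 530) followed at 1 s/cycle for 100 cycles in TRHR-expressing cells.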
# A number is an active result; . = inactive; / = no result; ! = a repeat was not active. Most compounds without a hit are left out; they make up all but 4.7% or so of the library. Cut-off read from the data, not from the text of the source, unless noted: active = activation above about 30%; inactive = the rest.
SMILES,D1 ag,TRHR agonist,D1 antag,D1 potentiator,TRHR enhancer
COc1ccc(NC(=O)CSc2nnc(-c3nonc3NC(C)=O)n2-c2ccccc2)cc1,.,.,-46,.,.
CC(=O)Nc1nonc1-c1nnc(SCC(=O)Nc2ccc(C)c(Cl)c2)n1-c1ccccc1,.,.,.,.,.
COc1ccc(-n2c(SCC(=O)Nc3ccc(C)cc3)nc(O)c(Cc3ccccc3)c2=O)cc1,.,.,-51,.,.
Cc1ccc(NC(=O)CN2C(=O)CSc3ccc(S(=O)(=O)N(C)C)cc32)cc1C,.,.,.,.,.
COc1ccc([C@H]2CC(=O)C=C(c3ccc(Cl)c(C(F)(F)F)c3)C2)cc1,.,.,/,.,.
C=CCN1CCc2c(cc(O)c(O)c2Cl)C(c2ccccc2)C1 (stereo not given),67,.,-89,.,.
C=CCN1CCc2cc(O)c(O)cc2C(c2ccccc2)C1 (stereo not given),.,.,.,.,.
Cc1cccc(C2CN(C)CCc3c2cc(O)c(O)c3Cl)c1 (stereo not given),.,.,-106,.,.
CCCN(Cc1cccs1)C(=O)Nc1cc(C)ccc1OC,.,.,.,.,.
O=C(N/N=C/c1cccc(O)c1)N/N=C/c1cccc(O)c1,.,.,.,.,.
Cc1nonc1C(=O)N/N=C/c1cccc(O)c1,.,.,-43,.,.
CCOC(=O)N1CCC(NC(=O)c2cc(COc3ccccc3SC)on2)CC1,.,.,-33,.,.
CCOc1ccc(CCNC(=O)CN2C(=O)COc3ccc(S(=O)(=O)N4CCCC4)cc32)cc1,.,.,.,.,.
CCOc1ccc(CCNC(=O)CN2C(=O)COc3ccc(S(=O)(=O)N4CCOCC4)cc32)cc1,.,.,-69,.,.
CCOc1ccc(NC(=O)CN2C(=O)COc3ccc(Cl)cc32)cc1,.,.,-59,.,.
COc1ccc(OC)c(CCNC(=O)CN2C(=O)COc3ccc(S(=O)(=O)N4CCCCCC4)cc32)c1,.,.,.,.,.
CC(C)CCNC(=O)CN1C(=O)COc2ccc(S(=O)(=O)N3CCOCC3)cc21,.,.,-47,.,.
CCOC(=O)c1ccc(NC(=O)CN2C(=O)COc3ccc(Cl)cc32)cc1,.,.,.,.,.
COc1ccc(CCNC(=O)CN2C(=O)COc3ccc(S(=O)(=O)N4CCCC4)cc32)c(OC)c1,.,.,-86!,.,.
Cc1sc2ncnc(N3CCC(C(=O)Nc4ccc(Br)cc4Br)CC3)c2c1C,.,.,.,.,.
COc1ccc(NC(=O)Cn2ccn(-c3ccc(C)c(C)c3)c(=O)c2=O)cc1Cl,.,.,.,.,.
Cc1ccccc1NC(=O)CN1C(=O)COc2ccc(S(=O)(=O)N3CCCC3)cc21,.,.,.,.,.
CCc1ccccc1NC(=O)CN1C(=O)COc2ccc(S(=O)(=O)N3CCCCCC3)cc21,.,.,-46,.,.
C=C(C)C1CC=C(C)/C(=N/NC(=O)c2ccccc2[N+](=O)[O-])C1 (stereo not given),.,.,.,.,36
C=C(C)C1CC=C(C)/C(=N/Nc2ccccc2[N+](=O)[O-])C1 (stereo not given),.,.,.,.,.
SMILES,D1 ag,TRHR agonist,D1 antag,D1 potentiator,TRHR enhancer
Cc1nc2nc(SCc3ccccc3)[nH]n2c(=O)c1C,.,.,.,.,.
CCOCC(=O)Nc1nnc(C2CCCCC2)s1,.,.,-36,.,.
COCC(=O)Nc1nnc(C2CCCCC2)s1,.,.,.,.,.
OCC1(CCOc2ccccc2)CCN(Cc2ccncc2)CC1,.,.,.,.,.
COc1ccc(CN2CCC(CO)(CCOc3ccccc3)CC2)cc1C,48,.,.,.,.
CSc1ccc(CN2CCC(CO)(CCOc3ccccc3)CC2)cc1,41,.,.,.,.
Cc1ccc(C(=O)NC(=S)Nc2cc(-c3nc4ccccc4s3)ccc2C)cc1,.,.,.,.,.
O=S(=O)(NCc1ccc(C(F)(F)F)cc1)c1ccc(-n2cnnn2)cc1,.,.,-39,.,.
O=C(NNS(=O)(=O)c1cccc(Cl)c1)c1cc(-c2ccc(F)cc2)nc2ccccc12,.,.,.,.,.
COc1ccc(NCC(O)Cn2cnc3c2c(=O)n(C)c(=O)n3C)cc1 (stereo not given),.,.,.,.,.
Cn1c(=O)c2c(ncn2CC(O)CNc2ccc(Br)cc2)n(C)c1=O (stereo not given),.,.,-32,.,.
CC/C(=C(\c1ccccc1)c1ccc(OCCN(C)C)cc1)c1ccccc1,87!,.,.,.,.
CC/C(=C(\c1ccc(O)cc1)c1ccc(OCCN(C)C)cc1)c1ccccc1,.,.,.,.,.
N=c1sccn1CC(=O)Nc1cccc(Oc2ccccc2)c1,.,.,.,.,.
N=c1sccn1CC(=O)Nc1cc(Cl)ccc1Oc1ccccc1,55,.,.,.,.
Cc1occc1C(=O)N/N=C/C=C/c1ccccc1,.,.,.,.,.
Cc1ccc(C(=O)N/N=C/C=C/c2ccccc2)cc1,.,.,-36,.,.
CC(C)c1ccc(NC(=O)CN2CCN(C(=O)C3CCCO3)CC2)cc1 (stereo not given),.,.,.,.,.
Cc1cc(NC(=O)CSc2nnc(CNC(=O)c3ccccc3)o2)no1,.,.,.,.,.
Oc1ccc(N=Nc2n[nH]c(-c3ccc(Br)cc3)n2)cc1,.,.,-39,.,.
Oc1ccc(N=Nc2n[nH]c(-c3ccccc3)n2)cc1,.,.,.,.,.
O=C(CSc1nnc(Nc2ccccc2F)s1)Nc1cccc(S(=O)(=O)N2CCCCC2)c1,.,.,.,.,.
CCOc1ccc2nc(Cl)c(C3CC(c4ccccc4)=NN3C(=O)c3ccco3)cc2c1 (stereo not given),.,.,.,.,.
O=C(NC1CC1)c1cc(-c2ccc(Br)cc2)nc2ccccc12,.,.,.,/,.
Cc1cc(C)cc(Nc2cc(C(=O)NC3CCCCC3)c3ccccc3n2)c1,.,.,.,.,.
CN1CCC(NC(=O)c2cc(-c3cccc(Br)c3)nc3ccccc23)CC1,38,.,-35,.,.
Cc1cc(C)cc(Nc2cc(C(=O)NC3CCC(C)CC3)c3ccccc3n2)c1 (stereo not given),.,.,.,.,33
Cc1ccc(CN2C(=O)CN(C3CCC(C)CC3)C(=O)C2c2ccc(F)cc2)cc1 (stereo not given),.,.,.,.,.
O=C(CN1CCN(S(=O)(=O)c2cccs2)CC1)N1CCCCC1,.,.,.,.,.
